A selection: hits, their analogues and other compounds. The true share with any hit is near 2.1%.
D2 ag-1 – HTS Assay for Allosteric Agonists of the Human D2 Dopamine Receptor: Primary Screen for Agonists; D(2) dopamine receptor (Homo sapiens), P14416; HEK293 T-REx D2 cells, calcium flux agonist mode; activation, % at 2 µM; 340,000 tested, 0.53% active;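 active = activation over 3 SD above normal in the single-dose calcium agonist read, cut at about 30% in these data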; note: 0% is about no effect
Target sequence (P14416 whole entry, looked up): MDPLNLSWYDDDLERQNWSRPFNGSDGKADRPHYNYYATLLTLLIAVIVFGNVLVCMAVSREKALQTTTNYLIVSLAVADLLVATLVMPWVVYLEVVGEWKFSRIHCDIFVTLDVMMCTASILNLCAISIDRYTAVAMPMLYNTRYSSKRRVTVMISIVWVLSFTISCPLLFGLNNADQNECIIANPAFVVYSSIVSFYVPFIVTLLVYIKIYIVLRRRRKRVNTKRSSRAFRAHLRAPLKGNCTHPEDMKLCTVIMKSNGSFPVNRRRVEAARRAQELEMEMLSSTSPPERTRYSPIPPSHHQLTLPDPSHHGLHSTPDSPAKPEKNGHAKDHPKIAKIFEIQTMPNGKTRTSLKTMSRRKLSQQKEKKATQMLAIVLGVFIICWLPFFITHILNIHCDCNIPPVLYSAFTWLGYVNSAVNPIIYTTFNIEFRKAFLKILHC
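Agonism scored from kinetic calcium signal (1 read/sec, 180 s) following compound pin transfer, after a 10 s baseline. Cells: HEK293 Trex line expressing inducible D2 receptor coupled to calcium, dye-loaded after overnight culture at 30 C.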
D2 PAM-1 – HTS Assay for Positive Allosteric Modulators of the Human D2 Dopamine Receptor: Primary Screen for Potentiators | D(2) dopamine receptor (Homo sapiens), P14416 | HEK293 T-REx D2, calcium flux, EC20 dopamine potentiation | potentiation, % at 10 µM | 340,000 tested, 0.34% active;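 active = potentiation over 3 SD above the plate norm, cut at about 30% in these data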; note: 0% is about no effect
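Primary screen. Calcium kinetics in induced HEK293 T-REx D2 cells: compound pre-addition 180 s, EC20 dopamine, 180 s more.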
D2 ag-2 – Beta-Arrestin HTS for Positive Allosteric Modulators of the Human D2 Dopamine Receptor: Agonists; D(2) dopamine receptor (Homo sapiens), P14416; DiscoveRx PathHunter D2 beta-arrestin, luminescence, 90 min; 100% = 57 uM dopamine signal; activation, % (no concentration beside the values); 360,000 tested, 0.084% active; in the data active = activation above about 40%
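DiscoveRx PathHunter D2 beta-arrestin cells (2,100/well) attached overnight, then compound-stimulated 90 min at 37 C in HBSS/10 mM HEPES/0.1% Tween-20 buffer; beta-galactosidase complementation read by luminescence after 1 h at ambient temperature. Dopamine 57 uM final (EC100) as control.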
D2 antagonist – HTS Assay for Allosteric Antagonists of the Human D2 Dopamine Receptor: Primary Screen for Antagonists. D(2) dopamine receptor (Homo sapiens), P14416. HEK293 TREx D2 cells, calcium flux, dopamine EC80. inhibition, % at 10 µM. 340,000 tested, 2% active. AID 485344, 2010; in the data active = inhibition above about 30%; inactive = below that, where a call was filed; note: 0% is about no effect
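Antagonism is scored as inhibition of an EC80 dopamine-evoked calcium signal in a force-coupled, tetracycline-inducible HEK293 T-REx D2 line, with compound present 180 s before agonist.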
D2 PAM-2 – Beta-Arrestin HTS for Positive Allosteric Modulators of the Human D2 Dopamine Receptor: Potentiators; D(2) dopamine receptor (Homo sapiens), P14416; AID 624464, 2012; 360,000 tested, 0.23% active; potentiation, % (concentration not given with the values); DiscoveRx D2 beta-arrestin cells, luminescence, 90 min; 100% = 57 uM dopamine signal; in the data active = potentiation above about 50%
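D2 cells co-treated with compound plus 50 nM dopamine (EC20) for 90 min at 37 deg C to detect potentiation. Beta-arrestin recruitment was read as enzyme-fragment luminescence after 1 h at ambient temperature. Full response was set by 57 uM dopamine.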
LDHA block – qHTS assay for inhibitors of human lactate dehydrogenase. L-lactate dehydrogenase A chain (Homo sapiens), P00338. purified LDHA, NADH/diaphorase-resazurin fluorescence; stronger effect = lower value. activity change, % (values are at about 110 or 230 µM). 480,000 tested, 0.15% active. AID 1347041, 2019; in the data active = activity change below about -30%;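 note: plate controls were DMSO wells for no effect and wells without enzyme for full effect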
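Enzyme activity of human lactate dehydrogenase 5 (2 nM; 0.06 mM NADH, 0.2 mM pyruvate, 5 min, RT) is measured via a resazurin/diaphorase fluorescence readout of residual NADH.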
Active calls of the source: *; ? = inconclusive; · = no result shown; ! = not active in a repeat.

SMILES | D2 ag-1 | D2 PAM-1 | D2 ag-2 | D2 antagonist | D2 PAM-2 | LDHA block
CCOC(=O)N1CCN(CC(O)COc2ccccc2C(C)CC)CC1 (stereo not given) | 0 | -3 | 1 | 32* | -7 | -7
O=C(Cc1cccc(NC(=O)C2CCN(C(=O)C3CCC3)CC2)c1)Nc1cccc(C(=O)N2CCCCC2)c1 | · | · | 1 | · | -1 | -2
CCc1ccc(/C=N/NC(=O)c2cc(-c3ccccc3OC)nc3ccccc23)s1 | 0 | -10 | -4 | 35* | -14 | -4
COc1cc(C#N)ccc1OC(C)c1ccccc1Cl (stereo not given) | · | · | · | · | · | -8
CCN1CCCC1CNC(=O)c1csc2c1CCCC2 (stereo not given) | -2 | -18 | -2 | 86* | -29 | 1
COc1ccc(NC(=O)CNC(=O)Cc2ccccc2)cc1 | -2 | 32* | 6 | 8 | 0 | -3
COc1ccc(O)c(C(=O)c2cc(C(=O)NCCc3ccccc3)c(=O)n(CCc3ccccc3)c2)c1 | 2 | 4 | 14 | -8 | 69* | -3
Cc1ccc(-c2cc(C(=O)OCC(=O)NC(=O)C3CCCCC3)c3ccccc3n2)o1 | · | · | · | · | · | 8
CC(C)NC(=O)c1cccc(NC(=O)CCCC(=O)O)c1 | · | · | · | · | · | 0
COc1ccc(/C=N/NC(=O)c2ccncc2)c(OC)c1 | -1 | 6 | -3 | -9 | -2 | -2
O=C(OCCOc1ccc(Br)cc1)c1cccc([N+](=O)[O-])c1 | · | · | · | · | · | -1
CCCCCn1c(=N)n(CC(O)COc2ccccc2OC)c2ccccc21 (stereo not given) | -1 | -10 | -4 | 32*! | -3 | -4
CC(NC(=O)c1ccc(N2CCCC2=O)cc1)c1ccccc1Cl (stereo not given) | · | · | · | · | · | -1
COc1ccccc1NC(=O)c1ccc(NS(=O)(=O)c2cccc3cccnc23)cc1 | 3 | 6 | -7 | 14 | -5 | -17
Cc1ccc(C)c(S(=O)(=O)N2CCN(C(C(=O)Nc3ccc(F)cc3)c3ccccc3)CC2)c1 (stereo not given) | 0 | -4 | -1 | -8 | -13 | -6
COCC(=O)N1CCN(c2oc(-c3cccc(C)c3)nc2S(=O)(=O)c2ccc(F)cc2)CC1 | · | · | · | · | · | 2
CCOC(=O)c1c(C)oc2c1c(C(c1ccccc1)N1CCOCC1)c(O)c1ccccc12 (stereo not given) | -2 | -3 | -2 | 57* | ? | 10
CC12CCC(=O)N1c1ccccc1C(=O)N2c1ccccc1 (stereo not given) | 1 | 34* | 1 | -21 | -16 | -2
CCC(=O)Nc1ccc2c(c1)nc(CCN1CCCCC1)n2C | 1 | -2 | -7 | -3 | -17 | 0
Cc1ccc(NC(=O)COC(=O)c2ccc3ccccc3n2)cc1C | · | · | · | · | · | 12
COc1ccc(CN(C)CC(O)COC(c2ccc(OC)cc2)c2ccc(OC)cc2)cc1 (stereo not given) | 1 | -4 | 1 | 39* | -7 | 0
N#Cc1nc(-c2ccccc2Cl)oc1N1CCOCC1 | 0 | 6 | 2 | -25 | 12 | -32*!
Cc1cccc(NC(=O)COC(=O)c2cc(C)nc3ccccc23)c1 | · | · | · | · | · | 3
CN(CC(=O)Nc1ccc(Cl)cc1)CC(=O)N1CCC(Cc2ccccc2)CC1 | · | · | · | · | · | 4
CC(=O)NNC(=S)NCCc1ccccc1 | 1 | -2 | -7 | 49* | 0 | -10
SMILES | D2 ag-1 | D2 PAM-1 | D2 ag-2 | D2 antagonist | D2 PAM-2 | LDHA block
Cc1cccc(N(CC(=O)NCc2ccco2)C(=O)CCC(=O)Nc2ccccn2)c1C | 0 | -5 | -2 | -2 | -7 | -5
Cc1ccccc1C(=O)NC1CCCC(C)C1 (stereo not given) | · | · | · | · | · | -3
Cn1c(CN2CCCCC2)nc2cc(NC(=O)c3ccccc3)ccc21 | 34* | -21 | ? | 36* | -3 | 4
O=CNC1CCCc2c1[nH]c1ccc(Cl)cc21 (stereo not given) | 2 | 5 | 5 | -13 | 77* | 1
Cc1oc2cc(O)ccc2c(=O)c1Oc1ccccc1Br | -2 | -6 | -3 | 37* | 2 | -3
O=C1C2CCCN2C(c2cccc(Br)c2)N1c1ccc(F)cc1 (stereo not given) | -1 | -6 | 0 | 38* | -2 | 3
CCOC(=O)CN(C(=O)CSc1nnc2c(n1)[nH]c1ccc(F)cc12)c1ccccc1 | 0 | -20 | -4 | 72* | -25 | 2
CN(C)S(=O)(=O)c1cccc(NC(=O)CCSc2ccc(Cl)cc2)c1 | 1 | -20 | -2 | 33* | -25 | -2
Cc1ccccc1NS(=O)(=O)c1ccc(C)c(NS(C)(=O)=O)c1C | 0 | -13 | 2 | 33* | -6 | 0
CC(C)NC(=O)COC(=O)c1cccc(NS(=O)(=O)/C=C/c2ccccc2)c1 | 0 | -7 | -7 | -3 | -30 | -9
CCOC(=O)c1ccc(NC(=O)C2CC(=O)Nc3nc(C)nn32)cc1 (stereo not given) | · | · | · | · | · | 0
CC(CCC(=O)NN)C1CCC2C3CCC4CC(O)CCC4(C)C3CCC12C (stereo not given) | · | · | -1 | · | 7 | 2
COCCCn1c(C)cc(C(=O)COC(=O)CCc2nc3ccccc3c(=O)[nH]2)c1C | 1 | -2 | 7 | 31* | 1 | -8
COc1cc(/C=C2\SC(=S)N(CCCCC(=O)O)C2=O)ccc1OS(=O)(=O)c1ccc(C)cc1 | 2 | -9 | 5 | 32* | ? | 0
CCOc1ccc(C(=O)NCCC2=CCCCC2)cc1OCC | -1 | -30 | 2 | 38* | -23 | 1
CC1CCC(=C(C#N)C(=O)NC2CC2)CC1 (stereo not given) | · | · | · | · | · | 2
O=[N+]([O-])c1ccccc1OCCNCc1ccccc1 | 23 | -31 | 1 | 78* | -76 | -16
OC1CCN(c2cc(C(F)(F)F)nc3ccccc23)CC1 | · | · | · | · | · | 5
O=C(/C=C/Nc1ccc(Cl)c(C(F)(F)F)c1)c1ccc(Br)cc1 | · | · | · | · | · | 4
O=S(=O)(c1ccc2nc(NCCN3CCN(c4ccccc4F)CC3)ccc2c1)N1CCCC1 | · | · | · | · | · | 4
O=C(NC(NC(=S)Nc1cccc(Cl)c1)C(Cl)(Cl)Cl)OCc1ccccc1 (stereo not given) | 2 | 5 | 1 | 78* | -26 | 1
